# High-throughput results: PubChem BioAssay, several laboratories
# The list is not random: actives were taken first. Their share in the collection is about 3.3%.
# Wnt act = activators of Wnt/beta-catenin signaling. Wnt/beta-catenin reporter cell assay, activator, plate reader. activation, % at 9.35 µM. 1.2% of 300,000 active. AID 743398; in the data active = activation above about 30%, passing the limit was not always enough;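 note: 0% = neutral control wells and 100% = positive control wells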
# C2C12 statin = suppressors of simvastatin-induced myotoxicity in C2C12 myotubes. ATP luminescence, 48 h; scaled: DMSO 0, geranylgeraniol control 100. rescue of ATP level, % at 7.49 µM. 0.78% of 330,000 active. AID 602340;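 active = mean ATP rescue above about 67%, or every replicate alone reaching that limit, limit read from the data, passing the limit was not always enough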;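 note: myotubes were challenged with 10 µM simvastatin during compound exposure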
# MITF TRPM1 HTS = increases MITF-driven TRPM1 promoter luciferase signal; activation, % at 12.5 µM; SK-MEL-5 TRPM1-promoter luciferase, 24 h; % of positive control, neutral wells = 0; 0.75% of 300,000 active; AID 588334;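 active = mean activation of at least 80% with every replicate also reaching 80%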;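 note: 0% = neutral control wells and 100% = parthenolide positive control wells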
# GAA850 FXN act = activators of GAA850 frataxin (FXN) promoter; AID 540364; activation, % at 6 µM; 0.56% of 360,000 active; HEK293 lucGAA850 FXN promoter luciferase reporter, 24 h; percent of 10 µM SAHA response;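 active = activation above the average of all compounds screened plus 3 SD, cutoff fixed separately per campaign, cut at about 7.5% in these data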;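 note: 0% = DMSO wells and 100% = 10 µM SAHA wells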
# esBAF inh = SWI/SNF esBAF complex inhibition | 2% of 350,000 active | mouse ES cells, Bmi1-luciferase knock-in reporter, 24 h; 100% = twice the neutral-well signal | AID 602393 | reporter increase, % at 12.5 µM; in the data active = activation above about 40%;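 note: 0% = median of the plate's neutral control wells and 100% = double that signal; a rise in the Bmi1 reporter signal indicates esBAF inhibition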
# The depositor's hits bear a star; u = inconclusive; x = no result given.
SMILES,Wnt act,C2C12 statin,MITF TRPM1 HTS,GAA850 FXN act,esBAF inh
N/C(=N\OC(=O)Cc1ccccc1)c1cccc(Br)c1,3,x,14,4,x
CCc1ccc(NC(=O)C2C3/C=C\CCCCC32)cc1 (stereo not given),x,-15,94*,2,61*
Cc1nn(-c2cc(N3CCCCCC3)ccc2[N+](=O)[O-])c(=O)c2ccccc12,1,109*,2,1,1
C=CCC(O)(CCN1CCCCC1)c1ccccc1 (stereo not given),x,88*,-2,-1,-3
NS(=O)(=O)c1ccc(N/N=C/c2ccc3c(c2)OCO3)c([N+](=O)[O-])c1,0,x,5,2,x
N#C/C(=C\c1ccc(N2CCOCC2)o1)C(=O)NCCc1ccccc1,-2,-2,15,2,8
COc1ccc(C2Nc3ccccc3C(=O)N2c2ccc(C)cc2)cc1COc1ccccn1 (stereo not given),x,x,31,2,x
CN(C)CCCNc1ncnc2c1c(-c1ccccc1)cn2-c1ccccc1,-8,x,22,-3,3
CCOc1ccc(N2C(=O)CSC23CCCCC3)cc1,x,96*,18,0,-6
COc1ccc(OC)c(-c2csc(CCn3nc(C)cc3C)n2)c1,-2,-7,6,0,-6
CN1C/C(=C/c2ccsc2)C(=O)/C(=C/c2ccsc2)C1,7,-18,-85,7,6
C[C@@H]1CN([C@@H](C)CO)C(=O)Cc2cc(NC(=O)CCCCCC(=O)Nc3ccccc3N)ccc2O[C@H]1CN(C)Cc1ccc(-c2ccccc2)cc1,x,94*,x,x,25
CCOC(=O)C1CCN(C(=O)c2cc(COc3ccc(F)cc3F)on2)CC1,17,x,111*,5,x
Cc1ccc(Nc2nc(CSc3n[nH]c(N)n3)cs2)cc1,43*,-39,93*,4,-50
Cc1c(OCC(=O)N(C)C)ccc2c3c(c(=O)oc12)CCCCC3,x,-3,15,3,-4
COc1ccc(NC(=O)C2CCCN2S(=O)(=O)c2ccc3c(c2)CCC(=O)N3)cc1 (stereo not given),0,-5,0,0,1
CN(C)CCCNCCCNC(=O)c1ccccn1,x,-2,-4,1,-3
C[C@H](CO)N1C[C@H](C)[C@@H](CN(C)Cc2ccc(-c3ccccc3)cc2)Oc2ccc(NC(=O)CCCCCC(=O)Nc3ccccc3N)cc2CC1=O,x,88*,x,x,u
C=C(C)COC(=O)c1ccccc1C(=O)OCC1(C)CO1 (stereo not given),7,98*,7,-1,x
CCOC(=O)/C(C#N)=C1/C=CN(c2ccc(C)cc2)C=N1,20,5,60,2,47*
Cn1nnc(NC(=O)CSc2ccc(Cl)cc2)n1,-1,98*,4,0,-10
Cc1cc(C)n(CCc2nc(-c3ccc(-c4ccccc4)cc3)cs2)n1,20,-6,44,1,70*
O=C(Nc1cccc(-c2ccc(N3CCOCC3)nn2)c1)c1ccc(Cl)cc1,-2,-26,84*,2,35
CNC(=O)c1ccc(-c2nc(-c3ccccc3)cs2)cc1,10,-4,74,4,52*
CSc1nc2ccc3nc(NC(=O)c4ccccc4)sc3c2s1,28,14,42,4,50*
SMILES,Wnt act,C2C12 statin,MITF TRPM1 HTS,GAA850 FXN act,esBAF inh
Cc1ccc2cc(C#N)c(SCC(=O)NCc3ccco3)nc2c1,x,-33,4,0,18
O=C(C[C@@H]1C=C[C@H](NC(=O)Nc2ccc(C(F)(F)F)cc2)[C@H](CO)O1)NCc1cc(F)cc(F)c1,x,8,x,x,12
c1ccc2sc(N3CCCCC3)nc2c1,16,-1,47,5,49*
C=C[C@@H]1c2c(F)cccc2N(S(=O)(=O)c2ccc(C)cc2)[C@H](c2ccc(C(=O)OC)cc2)C1(C#N)C#N,4,126*,0,2,-2
CCOc1ccc(-c2nc(C#N)c(NC3CC3)o2)cc1,x,x,x,2,u
Nc1ccc2nc(-c3ccccc3)cnc2c1,72*,x,x,4,x
Cc1nc(SCCc2ccccc2)[nH]c(=O)c1C,x,0,-11,3,50*
COCCNC(=O)c1c(CS(=O)(=O)c2ccccc2)noc1C(=O)NCc1ccccc1,-3,96*,0,0,-5
C[C@H](CO)N1C[C@H](C)[C@H](CN(C)S(=O)(=O)c2ccc(Cl)cc2)Oc2ccc(NC(=O)Nc3ccc(F)cc3)cc2C1=O,x,-16,x,x,-3
O=C(/C=C1\OCc2ccccc21)c1ccccc1,45*,x,x,x,x
COc1ccc(NC(=O)N(C)C[C@@H]2OCCCC[C@H](C)Oc3ccc(NC(=O)NC(C)C)cc3C(=O)N([C@@H](C)CO)C[C@@H]2C)cc1,x,x,x,x,-2
CN1CCN(C(=O)C[C@H]2C[C@H]3c4cc(NC(=O)Nc5ccc(F)cc5)ccc4O[C@H]3[C@H](CO)O2)CC1,x,4,x,x,-9
